The values that follow come from PubChem BioAssay AID1456 (Vanderbilt High Throughput Screening Facility, 2008).

Out of some 190,000 compounds screened, about 4,100 (2.2%) were called active. This is one part of a sample in which actives are shown more often than they occur. A number with no mark means an inactive call.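 How the source made its calls: active means thallium flux slope and its plate-corrected score both differing from the plate sample mean at a set confidence after two filtering rounds, in either direction; inactive means the rest.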

The target of this assay is Solute carrier family 12 member 5 (Homo sapiens) (UniProt Q9H2X9). Put plainly: modulation of human KCC2 ion transport – cell-based, HEK293 KCC2, FluoZin-2 fluorescence, MLSMR, primary screen (AID 1456).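 Further: slope of fluorescence scaled to starting intensity during 10 to 20 s after thallium.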 To be noted: KCC2 cells, thallium flux FluoZin-2 fluorescence; at 10 µM.
Chain of Solute carrier family 12 member 5 (Homo sapiens) (Q9H2X9 whole entry, looked up): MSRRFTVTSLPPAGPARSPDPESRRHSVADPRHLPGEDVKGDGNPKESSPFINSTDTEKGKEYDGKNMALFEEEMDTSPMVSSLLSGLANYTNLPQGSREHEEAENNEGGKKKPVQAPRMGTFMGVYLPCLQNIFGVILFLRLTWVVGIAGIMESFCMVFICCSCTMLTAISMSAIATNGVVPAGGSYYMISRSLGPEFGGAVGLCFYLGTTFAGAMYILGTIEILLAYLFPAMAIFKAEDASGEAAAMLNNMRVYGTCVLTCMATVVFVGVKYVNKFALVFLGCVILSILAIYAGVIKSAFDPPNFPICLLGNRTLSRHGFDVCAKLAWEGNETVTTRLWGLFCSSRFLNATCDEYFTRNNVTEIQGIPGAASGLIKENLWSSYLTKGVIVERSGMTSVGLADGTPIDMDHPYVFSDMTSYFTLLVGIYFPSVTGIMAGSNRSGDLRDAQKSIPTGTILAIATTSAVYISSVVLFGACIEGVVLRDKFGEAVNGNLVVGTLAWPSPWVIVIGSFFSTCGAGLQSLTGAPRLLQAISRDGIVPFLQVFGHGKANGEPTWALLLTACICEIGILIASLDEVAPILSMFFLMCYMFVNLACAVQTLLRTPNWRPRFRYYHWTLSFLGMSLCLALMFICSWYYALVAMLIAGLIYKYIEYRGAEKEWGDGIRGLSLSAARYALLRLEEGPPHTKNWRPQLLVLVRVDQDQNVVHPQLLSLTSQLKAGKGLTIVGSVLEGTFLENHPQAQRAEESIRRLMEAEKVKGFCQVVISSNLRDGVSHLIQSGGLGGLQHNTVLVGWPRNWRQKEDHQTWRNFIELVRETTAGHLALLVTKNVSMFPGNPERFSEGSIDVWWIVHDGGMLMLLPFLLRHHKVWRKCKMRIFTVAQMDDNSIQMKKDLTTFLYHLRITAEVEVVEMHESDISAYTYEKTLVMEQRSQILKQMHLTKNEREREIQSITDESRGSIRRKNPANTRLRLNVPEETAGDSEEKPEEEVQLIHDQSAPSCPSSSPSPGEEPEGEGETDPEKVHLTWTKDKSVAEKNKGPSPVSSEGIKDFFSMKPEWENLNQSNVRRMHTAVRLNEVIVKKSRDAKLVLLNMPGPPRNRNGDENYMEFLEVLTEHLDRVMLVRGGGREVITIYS
Turning to `O=C(CSC1c2ccccc2-c2ccccc21)N/N=C/c1ccccc1`, the B-score of Tl+ flux slope (higher = more flux/activation; lower = inhibition) is 2.57 (active).

As to `CNC(=O)O/N=C(\N)Cc1csc2ccccc12`, the B-score of Tl+ flux slope (higher = more flux/activation; lower = inhibition) is 0.111.

`CCCCC(=O)N/N=C/c1c(O)n(-c2ccccc2)c(=O)[nH]c1=O`: the B-score of Tl+ flux slope (higher = more flux/activation; lower = inhibition) is -0.272.

As to `COc1cc(-n2c(=S)[nH]c3ccc(C)cc3c2=O)c(Cl)cc1Cl`, the B-score of Tl+ flux slope (higher = more flux/activation; lower = inhibition) was 69.6 (active).

Turning to `c1cc2c(cc1[C@H]1OC[C@H]3[C@@H]1CO[C@@H]3c1ccc3c(c1)OCO3)OCO2`, the B-score of Tl+ flux slope (higher = more flux/activation; lower = inhibition) was 0.711.

In the case of `CSc1ccc(C(=O)C2CCCN(Cc3ccn[nH]3)C2)cc1` (stereo not given), the B-score of Tl+ flux slope (higher = more flux/activation; lower = inhibition) was 0.628.

On to `CCC1(C)CC(CCNCc2ccc(N(C)C)cc2)(c2ccc(F)cc2)CCO1` (stereo not given), for which the B-score of Tl+ flux slope (higher = more flux/activation; lower = inhibition) is 1.55.

For the molecule `Cc1ccc(CN2CCCC(C(=O)c3ccc4c(c3)OCO4)C2)cc1C` (stereo not given), the B-score of Tl+ flux slope (higher = more flux/activation; lower = inhibition) was -0.421.

`COc1cccc(CN2CCCC(C(=O)c3ccccc3SC)C2)c1O` (stereo not given): the B-score of Tl+ flux slope (higher = more flux/activation; lower = inhibition) is -3.42.

Take `COc1cc(OC)cc(C2(C#N)CCN(C)CC2)c1`: the B-score of Tl+ flux slope (higher = more flux/activation; lower = inhibition) is -0.32.
